Data as given in PubChem BioAssay (NCI).
The panel holds about 79,000 compounds, 15% with a hit somewhere; the sample as a whole holds those more often. Activity calls are given as the source filed them. Rule as the data show it: active = growth inhibition above about 70%; inactive = the rest.

How the values were obtained:
[1] = NCI Yeast Anticancer Drug Screen. Data for the rad52 strain (AID 147);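 also: 0% = growth of vehicle-treated control cultures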; details: S. cerevisiae rad52 mutant growth inhibition, stronger effect = higher value
Procedure, shortened: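 Read-out: growth inhibition versus vehicle-treated controls. Cells were a DNA repair-deficient yeast strain treated with compounds.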

[2] = NCI Yeast Anticancer Drug Screen. Data for the wt1 strain (AID 149);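 also: 0% = growth of vehicle-treated wt1 cultures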; details: S. cerevisiae wt1 strain (SPY 50644) growth inhibition, stronger effect = higher value
Procedure, shortened: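 Vehicle-normalised growth inhibition; strain wt1; compound exposure.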

[3] = NCI Yeast Anticancer Drug Screen. Data for the rad50EPP+ strain (AID 151);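 also: 0% = growth of vehicle-treated control cultures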; details: S. cerevisiae rad50 mutant strain, stronger effect = higher value
Procedure, shortened: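 Growth inhibition read against vehicle controls in rad50EPP+ yeast, a strain altered in DNA damage repair, after compound exposure.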

[4] = NCI Yeast Anticancer Drug Screen. Data for the mgt1 strain (AID 153); details: S. cerevisiae mgt1 mutant growth inhibition, stronger effect = higher value
Procedure, shortened: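 mgt1 yeast grown with test compound; read-out is growth inhibition versus vehicle-treated cultures.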

[5] = NCI Yeast Anticancer Drug Screen. Data for the rad50 strain (AID 155);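 also: 0% = growth of vehicle-only cultures of the same strain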; details: S. cerevisiae rad50 strain growth inhibition, stronger effect = higher value
Procedure, shortened: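 A DNA repair-deficient yeast mutant serves as the test organism; compound-induced growth inhibition is calculated against vehicle-treated cells.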

[6] = NCI Yeast Anticancer Drug Screen. Data for the mec2-1 strain (AID 157); details: S. cerevisiae mec2-1 strain, stronger effect = higher value
Procedure, shortened: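 Yeast mec2-1 mutant treated with compound. Readout: growth inhibition vs vehicle controls.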

[7] = NCI Yeast Anticancer Drug Screen. Data for the rad14 strain (AID 159);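 also: 0% = growth of vehicle-treated control cultures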; details: S. cerevisiae rad14 strain growth inhibition, stronger effect = higher value
Procedure, shortened: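 Vehicle-treated cultures served as the baseline for growth inhibition of a DNA repair-mutant yeast strain exposed to each compound.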

[8] = NCI Yeast Anticancer Drug Screen. Data for the sgs1 mgt1 strain (AID 161);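 also: 0% = growth of cultures given vehicle only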; details: S. cerevisiae sgs1 mgt1 strain, stronger effect = higher value
Procedure, shortened: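 Mutant yeast exposed to compound; growth scored against vehicle-only wells.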

[9] = NCI Yeast Anticancer Drug Screen. Data for the CLN2oe strain (AID 163);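 also: 0% = growth of vehicle-only control cultures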; details: S. cerevisiae CLN2oe strain, stronger effect = higher value
Procedure, shortened: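 Read-out: yeast growth inhibition, expressed relative to vehicle-only controls. The strain bears an engineered cell-cycle alteration.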

[10] = NCI Yeast Anticancer Drug Screen. Data for the cln2 rad14 strain (AID 165);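 also: 0% = growth equal to vehicle treated cultures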; details: S. cerevisiae cln2 rad14 strain, stronger effect = higher value
Procedure, shortened: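 cln2 rad14 yeast strain; compound exposure; growth inhibition read vs vehicle controls.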

[11] = NCI Yeast Anticancer Drug Screen. Data for the bub3 strain (AID 167); details: S. cerevisiae bub3 mutant strain, stronger effect = higher value
Procedure, shortened: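 Inhibition values come from growth of compound-treated mutant yeast normalised to vehicle-treated controls.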

[12] = NCI Yeast Anticancer Drug Screen. Data for the wt2 strain (AID 169);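 also: 0% = growth of vehicle-treated yeast cultures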; details: S. cerevisiae wt2 strain growth inhibition, stronger effect = higher value
Procedure, shortened: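 Read-out: growth inhibition versus vehicle-treated control cultures after compound exposure of the yeast strain.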

[13] = NCI Yeast Anticancer Drug Screen. Data for the mlh1 strain (AID 171);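 also: 0% = growth of vehicle-treated control cultures of the same strain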; details: S. cerevisiae mlh1 strain growth inhibition, stronger effect = higher value
Procedure, shortened: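 Read-out: growth inhibition versus vehicle controls. Strain: engineered yeast with a defined DNA repair or cell cycle defect, compound-treated.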

[14] = NCI Yeast Anticancer Drug Screen. Data for the mlh1 rad18 strain (AID 175); details: S. cerevisiae mlh1 rad18 strain growth inhibition, stronger effect = higher value
Procedure, shortened: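 Yeast w/ defined DNA-repair lesions; compound exposure; growth vs vehicle controls → % inhibition.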

[15] = NCI Yeast Anticancer Drug Screen. Data for the rad18 strain (AID 177); details: S. cerevisiae rad18 mutant growth inhibition, stronger effect = higher value
Procedure, shortened: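 Readout: growth inhibition vs vehicle controls. Cells: genetically altered yeast strain, DNA repair defect.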

[16] = at 5.0 µM (retest, dose inferred, filed as 0.5)
[17] = at 50.0 µM (retest, dose inferred, filed as 5.0)

Measured: growth inhibition

CCN(CC)CCOc1cc(C)c2cc(Cc3ccccc3)ccc2n1
active: [1]; at 100.0 µM 82% | [2]; at 100.0 µM 71% | [4]; at 100.0 µM 98% | [5]; at 50.0 µM 88.2% | [5]; at 100.0 µM 92% | [6]; at 50.0 µM 82.7% | [6]; at 100.0 µM 84% | [7]; at 100.0 µM 99% | [8]; at 50.0 µM 96% | [11]; at 50.0 µM 88.2% | [11]; at 100.0 µM 81% | [12]; at 100.0 µM 94% | [13]; at 100.0 µM 94% | [14]; at 50.0 µM 96% | [15]; at 100.0 µM 99%
inactive: [1]; at 1.2 µM -1% | [1]; at 3.7 µM 2% | [1]; at 11.0 µM 2% | [1]; at 33.0 µM 18% | [2]; at 1.2 µM 0% | [2]; at 3.7 µM 1% | [2]; at 11.0 µM -1% | [2]; at 33.0 µM 3% | [3]; at 1.2 µM 0% | [3]; at 3.7 µM 0% | [3]; at 11.0 µM 3% | [3]; at 33.0 µM 7% | [3]; at 100.0 µM 31% | [4]; at 1.2 µM 2% | [4]; at 3.7 µM 5% | [4]; at 11.0 µM 10% | [4]; at 33.0 µM 35% | [5]; at 1.2 µM -40% | [5]; at 3.7 µM -2% | [5]; [16] 7% | [5]; at 11.0 µM -1% | [5]; at 33.0 µM 13% | [5]; [17] 57% | [6]; at 1.2 µM -2% | [6]; at 3.7 µM -3% | [6]; [16] -2% | [6]; at 11.0 µM 1% | [6]; at 33.0 µM 17% | [6]; [17] 8% | [7]; at 1.2 µM 4% | [7]; at 3.7 µM 16% | [7]; at 11.0 µM 25% | [7]; at 33.0 µM 36% | [8]; [16] 5% | [8]; [17] 47% | [9]; at 1.2 µM -4% | [9]; at 3.7 µM -9% | [9]; at 11.0 µM 0% | [9]; at 33.0 µM 15% | [9]; at 100.0 µM 52% | [10]; [16] 2% | [10]; [17] -5% | [10]; at 50.0 µM 53.9% | [11]; at 1.2 µM 2% | [11]; at 3.7 µM 1% | [11]; [16] 2% | [11]; at 11.0 µM 9% | [11]; at 33.0 µM 38% | [11]; [17] 13% | [12]; at 1.2 µM -1% | [12]; at 3.7 µM -2% | [12]; at 11.0 µM 2% | [12]; at 33.0 µM 13% | [13]; at 1.2 µM 0% | [13]; at 3.7 µM 1% | [13]; at 11.0 µM 11% | [13]; at 33.0 µM 28% | [14]; [16] 5% | [14]; [17] 28% | [15]; at 1.2 µM 3% | [15]; at 3.7 µM 15% | [15]; at 11.0 µM 28% | [15]; at 33.0 µM 65%
